# PAFAH2 FP inh = PAFAH2 enzyme inhibitors, primary screen, biochemical, fluorescence polarization, human; Platelet-activating factor acetylhydrolase 2, cytoplasmic (Homo sapiens), Q99487; recombinant PAFAH2, FP-rhodamine activity probe; inhibition, % at 3.39 µM; actives 0.99% (n = 340,000); AID 492956, 2010;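 active = inhibition above the mean over all tested compounds plus 3 SD, cut at about 30% in these data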;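 note: inhibitors block probe labeling of enzyme so polarization drops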
# pPAFAH inh = pPAFAH enzyme inhibitors, primary screen, biochemical, fluorescence polarization, human | actives 1.5% (n = 330,000) | recombinant pPAFAH, FP-rhodamine probe fluorescence polarization | inhibition, % at 3.39 µM;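 active = inhibition above the mean inhibition across the screen plus 3 SD, cut at about 25% in these data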;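 note: inhibitors block binding of the rhodamine activity-based probe so polarization drops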
# LYPLA2 counter = LYPLA2 inhibitors, primary screen, counter-screen for PME1 inhibitor project, biochemical, fluorescence polarization, FP-Rh probe ABPP. Acyl-protein thioesterase 2 (Homo sapiens), O95372. recombinant LYPLA2. inhibition, % at 5.9 µM. actives 0.38% (n = 320,000). AID 2177, 2009;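 active = inhibition above the screen-wide mean plus 3 SD, limit set per campaign, cut at about 26% in these data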
# LYPLA1 counter = LYPLA1 inhibitors, primary screen, counter-screen for PME1 inhibitor project, biochemical, fluorescence polarization, FP-Rh probe ABPP | recombinant LYPLA1 | inhibition, % at 5.9 µM | actives 0.16% (n = 320,000) | AID 2174, 2009;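 active = inhibition above the mean of all tested compounds plus 3 SD, set per campaign, cut at about 14% in these data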;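 note: inhibitors block serine hydrolase probe labeling of LYPLA1 so polarization falls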
# Target sequence (O75608 whole entry, looked up): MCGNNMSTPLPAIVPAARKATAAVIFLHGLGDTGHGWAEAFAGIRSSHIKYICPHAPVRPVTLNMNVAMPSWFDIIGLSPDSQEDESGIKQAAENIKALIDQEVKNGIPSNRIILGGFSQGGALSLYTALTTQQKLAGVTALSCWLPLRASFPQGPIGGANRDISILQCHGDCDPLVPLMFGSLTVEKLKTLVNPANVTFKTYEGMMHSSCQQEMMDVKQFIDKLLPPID
# PAFAH1B3 FP inh = PAFAH1B3 enzyme inhibitors, primary screen, biochemical, fluorescence polarization, human; inhibition, % at 3.39 µM; recombinant PAFAH1B3, FP-rhodamine probe; actives 0.28% (n = 340,000); Platelet-activating factor acetylhydrolase IB subunit alpha1 (Homo sapiens), Q15102; AID 492972, 2010;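 active = inhibition above the screen-wide average of all tested compounds plus 3 SD, cut at about 25% in these data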
# PAFAH1B2 FP inh = PAFAH1B2 enzyme inhibitors, primary screen, biochemical, fluorescence polarization, human; Platelet-activating factor acetylhydrolase IB subunit alpha2 (Homo sapiens), P68402; inhibition, % at 3.39 µM; AID 492953, 2010; recombinant PAFAH1B2, FP-rhodamine activity probe; actives 1.2% (n = 340,000);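 active = inhibition above the mean of all tested compounds plus 3 SD, cut at about 24% in these data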
# Target sequence (P68402 whole entry, looked up): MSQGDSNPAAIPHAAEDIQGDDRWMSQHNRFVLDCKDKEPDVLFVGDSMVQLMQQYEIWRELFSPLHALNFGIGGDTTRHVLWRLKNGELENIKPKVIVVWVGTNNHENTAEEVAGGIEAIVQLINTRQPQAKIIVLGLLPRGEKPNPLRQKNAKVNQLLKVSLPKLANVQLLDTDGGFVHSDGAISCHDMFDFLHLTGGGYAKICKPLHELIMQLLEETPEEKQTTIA
# LYPLA2 confirm = LYPLA2 inhibitors, retest, confirmation, counter-screen for PME1 inhibitor project, biochemical, fluorescence polarization, FP-Rh probe ABPP; shares compounds with LYPLA2 counter; actives 72% (n = 1,100); AID 2232, 2010; recombinant LYPLA2; inhibition, % at 5.9 µM;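 active = mean inhibition across replicates above the hit cutoff set in the primary screen, cut at about 26% in these data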;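 note: blocked labeling of the enzyme by serine hydrolase FP-Rh probe lowers polarization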
# LYPLA2 gel ABPP = LYPLA2 inhibitors in proteome, late-stage follow-up, gel-based competitive ABPP, fluorescence, assay provider. inhibition, % at 20 µM. actives 30% (n = 150). shares compounds with LYPLA2 counter. rhLYPLA2 in mouse brain proteome, gel ABPP FP-Rh;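 active = inhibition of LYPLA2 enzyme probe labeling above about 50%, limit read from the data; inactive = inhibition below that limit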;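 note: loss of FP-Rh probe labeling of the LYPLA2 gel band measured as band density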
# Hits are given with their value; i = inactive; nt = not tested or not shown. Rows were chosen to be rich in hits. Some 2.9% of all compounds tested hit in one or more screens of this group.
SMILES,PAFAH2 FP inh,pPAFAH inh,LYPLA2 counter,LYPLA1 counter,PAFAH1B3 FP inh,PAFAH1B2 FP inh,LYPLA2 confirm,others
COc1cccc(C(=O)NC(=S)N2CCN(c3ccc(C(F)(F)F)cc3[N+](=O)[O-])CC2)c1,i,26.1,65.1,i,i,i,51.8,LYPLA2 gel ABPP=i
O=C(Nc1ccc(N2CCN(C(=O)c3ccco3)CC2)cc1)c1ccc([N+](=O)[O-])cc1Cl,i,i,40,i,i,i,38,
O=C(NNC(=O)c1ccccc1F)c1ccc(S(=O)(=O)N2CCCC2)cc1,i,i,nt,nt,i,i,nt,
COc1ccc(C2Nc3cccc4cccc(c34)N2)cc1Br,i,i,i,i,i,i,nt,
CCCCOC(=O)c1ccc(NC(=O)C(=O)NCc2ccncc2)cc1,i,i,34.9,i,i,i,31.3,
NC(=O)CN(c1ccc(Cl)cc1)S(=O)(=O)c1ccccc1,i,i,i,i,i,i,nt,
COc1ccc2c(c1)O[C@H](c1ccc3c(c1)OCO3)[C@@H](O)C2=O,i,i,64.2,i,i,i,57.8,LYPLA2 gel ABPP=i
O=[N+]([O-])c1ccc(SCc2c(F)cccc2Cl)nc1,i,i,31.2,i,i,i,37.7,
CC(=O)c1ccc(NC(=O)C(C)OC(=O)CCN=C2NS(=O)(=O)c3ccccc32)cc1 (stereo unspecified),i,i,i,i,i,i,nt,
O=C(COc1cccc(F)c1)NNC(=O)Cc1ccc(Br)cc1,i,i,i,i,i,i,nt,
COc1cc2nc(CN3CCN(S(=O)(=O)c4c(F)cccc4F)CC3)[nH]c(=O)c2cc1OC,i,i,i,i,i,i,nt,
CC(=O)c1cccc(NC(=O)CN2CCc3cc4c(cc3C2C)OCCCO4)c1 (stereo unspecified),i,i,i,i,i,i,nt,
COc1ccc(Oc2cc(NN3CCCCC3)c([N+](=O)[O-])cc2[N+](=O)[O-])cc1OC,i,i,i,i,i,i,nt,
CCCCCCCOc1ccc(OC(=O)c2ccncc2)cc1,i,i,32,i,i,i,49,
O=C1[C@@H]2Cc3c([nH]c4ccccc34)CN2C(=O)CN1CCO,i,i,i,i,i,i,nt,
O=[N+]([O-])c1ccc(S(=O)(=O)N2CCSC2c2ccco2)cc1 (stereo unspecified),i,i,i,i,i,i,nt,
O=C(CSc1nc2cccnc2n1Cc1ccccc1)NC1CCCCC1,i,i,i,i,i,i,nt,
CC(=O)c1cnc(SCc2ccc(Cl)cc2)nc1C,i,i,i,i,i,i,nt,
O=C(NCCCN1CCN(c2cccc(Cl)c2)CC1)c1cccc(N2CCCC2=O)c1,i,i,27.4,i,i,i,32.6,
CCC(OCC(O)CN1CCN(CCN2C(=O)c3cccc4cccc(c34)C2=O)CC1)c1ccccc1 (stereo unspecified),i,i,44.9,i,i,i,46.2,
O=C(NCc1ccc2c(c1)OCO2)C1CCC(CNS(=O)(=O)c2cccc3nsnc23)CC1 (stereo unspecified),i,i,34.5,i,i,i,38.5,
CC(C)CCN1CC(=O)N2Cc3[nH]c4ccccc4c3C[C@H]2C1=O,i,i,60.2,i,i,i,55.9,LYPLA2 gel ABPP=i
CC(=O)c1ccc(S(=O)(=O)N2CCC(NC(=O)Nc3cccc(F)c3)CC2)cc1,i,i,37,i,i,i,47,
O=C(NCCS(=O)(=O)N1CCN(c2cccc(Cl)c2)CC1)c1ccc2c(c1)OCO2,i,i,47.5,i,i,i,56.1,LYPLA2 gel ABPP=i
CC(=O)Nc1ccc(CN2CCN(c3cccc(C(F)(F)F)c3)CC2)cc1,i,i,54.5,i,i,i,57.8,LYPLA2 gel ABPP=i
SMILES,PAFAH2 FP inh,pPAFAH inh,LYPLA2 counter,LYPLA1 counter,PAFAH1B3 FP inh,PAFAH1B2 FP inh,LYPLA2 confirm,others
CCCCCCC(=O)N1CCCC(c2nc(-c3cccc(OC)c3)no2)C1 (stereo unspecified),i,i,27.4,i,i,i,i,
CCOc1cc(C(=O)Nc2ccc(F)cc2)cc(Br)c1OC,i,i,i,i,i,i,nt,
CCn1cc(C(=O)N2CCCC(N3CCN(c4cccc(C(F)(F)F)c4)CC3)C2)cn1 (stereo unspecified),i,i,32,i,i,i,i,
Cc1ccc(C=NNC(=O)C(NC(=O)c2ccccc2)c2n[nH]c(=O)c3ccccc23)cc1 (stereo unspecified),nt,nt,nt,nt,nt,nt,nt,LYPLA2 gel ABPP=i
Cn1cnnc1SCC(=O)Nc1ccc(F)cc1F,i,i,i,i,i,i,nt,
N#Cc1ccccc1NC(=S)NC(=O)c1cccs1,i,i,i,i,i,i,nt,
CCCCCCc1nc(C(N)=O)c2[nH]c(=O)n(-c3ccc(OC)cc3OC)c2n1,i,i,i,i,i,i,nt,
COc1cc(N)c(Cl)cc1C(=O)N[C@H]1CCN(CCCOc2ccc(F)cc2)C[C@H]1OC,i,i,27,i,i,i,31,
Cc1ccc(S(=O)(=O)Nc2cccc(-c3cn4ccsc4n3)c2)cc1,i,i,i,i,i,i,nt,
CCc1cc(C(=O)O)c(NC(=O)/C=C/c2ccc(OC)cc2)s1,i,i,i,i,i,i,nt,
C#CCOCCOCCOCCNc1nc(N2CCN(C(=O)CCCCCCCCCCNC(=O)Cn3cc(CCCCCN)nn3)CC2)nc(N2CCN(C(=O)CCCCCCCCCCNC(=O)[C@H]([C@@H](C)CC)n3cc(CCCCN=C(N)N)nn3)CC2)n1,i,i,i,i,i,i,nt,
CCOC(=O)C1(CCOc2ccccc2)CCN(Cc2ccc3nonc3c2)CC1,i,i,30.9,i,i,i,28.4,
COc1ccc(-c2oc3ncn(CCN4CCOCC4)c(=N)c3c2-c2ccc(OC)cc2)cc1,i,i,i,i,i,i,nt,
Cn1c2c(c(=O)n(C)c1=O)C(C(F)(F)F)(C(F)(F)F)N=C(c1ccc(Cl)cc1)N2,i,i,55.9,i,i,i,i,
O=C1[C@@H]2Cc3c([nH]c4ccccc34)CN2C(=O)CN1CCCCCO,i,i,29.8,i,i,i,i,
